A short description of test [1]: Cell Viability - Hek293 (AID 427;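 active = compounds whose dose-response curve shows a full or clear partial loss of cell viability, called from curve shape rather than a numeric limit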;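 note: potency is the fitted concentration of half-maximal effect; cells exposed to compound for 40 hours at 37 °C before reading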). The settings on record: qHTS. The procedure, abridged: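 HEK293 cells in complete medium were exposed to compound for 40 hr at 37 °C, then cellular ATP was read by CellTiter-Glo luminescence. Data were normalized to DMSO (basal) and 100 uM tamoxifen (100% inhibition), and AC50 came from Hill fits.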
The target of test [2] is Mitogen-activated protein kinase 10 (Mus musculus) (UniProt Q61831). As to the kind of experiment: JNK3 AlphaScreen Assay (AID 530; active = well fitted curve in either direction with a large enough effect, not every such curve was filed as active;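 note: kinase came from lysate of stimulated human HepG2 cells; signal reports phosphorylation of biotinylated GST-cJun 1-79 at Ser73 with 10 µM ATP; % is set by controls: 0 for no effect and ±100 for the full control effect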). The settings on record: JNK3 lysate, c-Jun phosphorylation; series mostly up to 57.1 µM. The gist of the method:
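Inhibitors reduce antibody binding to phosphorylated biotin-cJun, lowering AlphaScreen luminescence. Lysates from HepG2 cells pre-activated by IL-1beta plus TNF-alpha supplied JNK3; compounds were titrated.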

Test [3] can be described thus: Cell Viability - HUV-EC-C (AID 542). Note: % is set by controls: 0 for no effect and ±100 for the full control effect; nearly all actives have a fitted effect of over 35% in size. The settings on record: HUV-EC-C endothelial cell viability, qHTS; series mostly up to 92.2 µM. The procedure, abridged:
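qHTS cytotoxicity: HUV-EC-C, 1000 cells/well, 5 hr settle, compound 40 hr 37 °C, CellTiter-Glo, luminescence. AC50 via Hill equation.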

Test [4] is described as follows: MultiTox-Fluor Cytotoxicity Assay - LYMP1-002 - Live Cells (AID 955). Note: % is set by controls: 0 for no effect and ±100 for the full control effect. The settings on record: LYMP1-002 lymphoblastoid live-cell protease fluorescence viability; series mostly up to 46.1 µM. The procedure, abridged: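 Read-out is live-cell protease activity (cell-permeant GF-AFC substrate, fluorescence Ex/Em=405/510), where a decrease indicates acute toxicity. Human lymphoblastoid cells were treated 16 hours at 37 C in a concentration series, and AC50 values came from standard Hill modelling.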

Test [5] is described as follows: MultiTox-Fluor Cytotoxicity Assay - LYMP1-003 - Dead Cells (AID 961).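 Note: 0% = DMSO and 100% = tetraoctylammonium bromide; nearly all actives have a fitted effect of over 70% in size.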 The settings on record: LYMP1-003 lymphoblastoid cells, dead-cell protease fluorescence; series mostly up to 92.2 µM. The gist of the method:
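LYMP1-003 human lymphoblastoid cells (2500/well) exposed to compound 16 h at 37 C in complete medium; dead-cell protease read with bis-AAF-R110 fluorescence (Ex/Em 485/520) after 60 min at room temperature. Normalized to DMSO and 15 uM tetraoctylammonium bromide; AC50 from Hill fit.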

The nature of test [6]: Cell Viability - LYMP1-003 - Assay at 24 hr (AID 963).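 Note: plate controls were DMSO only for no effect and tetraoctylammonium bromide positive control for full effect.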 The settings on record: LYMP1-003 lymphoblastoid cell viability; series mostly up to 92.2 µM. The procedure, abridged: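 Cells seeded at 2500/well, 5 hr at 37 C; compounds added; 24 hr at 37 C; CellTiter-Glo added, 30 min room temperature; luminescence read. Decrease in ATP taken as cytotoxicity, AC50 from Hill modelling.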

Test [7] is described as follows: Cell Viability - LYMP2-005 (AID 967).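 Note: plate controls were DMSO only for no effect and 92 µM tetraoctylammonium bromide control for full effect.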 The settings on record: LYMP2-005 lymphoblastoid cell viability; series mostly up to 92.2 µM. The gist of the method: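 CellTiter-Glo luminescence (cellular ATP) read-out; LYMP2-005 lymphoblastoid cells, 2500/well, 5 h pre-incubation, then 24 h compound exposure at 37 C in complete medium. Tetraoctylammonium bromide positive control; AC50 by standard Hill fit.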

Test [8] is described as follows: Cell Viability - LYMP2-013 (AID 970).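 Note: 0% = DMSO only and full inhibition = tetraoctylammonium bromide control; nearly all actives have a fitted effect of over 55% in size.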 The settings on record: LYMP2-013 lymphoblastoid cells viability; series mostly up to 92.2 µM. The procedure, abridged:
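qHTS; 2500 lymphoblastoid cells/well; 5 hr 37 C settle; cpd 24 hr 37 C; CellTiter-Glo, 30 min RT; luminescence. AC50 = Hill fit.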

A short description of test [9]: Cell Viability - LYMP2-015 (AID 971).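 Note: 0% = DMSO only and full effect = 92 µM tetraoctylammonium bromide; nearly all actives have a fitted effect of over 55% in size.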 The settings on record: LYMP2-015 lymphoblastoid cell viability; series mostly up to 92.2 µM. The procedure, abridged: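 Luminescent ATP read-out (CellTiter-Glo) served as the viability measure after lymphoblastoid cells were exposed to compounds for 24 hours at 37 C. Concentration-response data were fitted with the Hill equation to give AC50.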

Test [10] in a line: Cell Viability - LYMP2-017 (AID 972). Note: % is set by controls: 0 for no effect and ±100 for the full control effect; nearly all actives have a fitted effect of over 55% in size. The settings on record: LYMP2-017 lymphoblastoid cell viability; series mostly up to 92.2 µM. The gist of the method:
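2500 cells/well, 5 h 37 C; cpd 24 h 37 C in complete medium; CellTiter-Glo, 30 min RT; luminescence (ATP). AC50 via Hill fit, qHTS.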

Test [11] is described as follows: Cell Viability - LYMP2-019 (AID 973).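 Note: 0% = DMSO alone and full effect = 92 µM tetraoctylammonium bromide; nearly all actives have a fitted effect of over 55% in size.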 The settings on record: LYMP2-019 lymphoblastoid cell line viability; series mostly up to 92.2 µM. The gist of the method:
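Luminescent ATP read-out (CellTiter-Glo, 30 min room temperature) served as the viability measure after 24 hr treatment of lymphoblastoid cells at 37 C. Concentration-response data were fitted to the Hill equation for AC50.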

The nature of test [12]: Cell Viability - LYMP2-023 (AID 975). The settings on record: LYMP2-023 lymphoblastoid cell viability; series mostly up to 92.2 µM. The gist of the method: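 2500 cells/well, 5 hr 37 C; cpd 24 hr 37 C; CellTiter-Glo, 30 min RT; luminescence. qHTS conc-response, Hill fit -> AC50. Pos ctrl tetraoctylammonium bromide.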
Test [13] is described as follows: Cell Viability - LYMP2-007 (AID 979).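 Note: cells exposed to compound for 24 h before reading; 0% = DMSO only and the negative end = 92 µM tetraoctylammonium bromide; nearly all actives have a fitted effect of over 60% in size.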 The settings on record: LYMP2-007 lymphoblastoid cell viability; series mostly up to 92.2 µM. The procedure, abridged: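 Luminescent ATP signal (CellTiter-Glo) serves as the viability read-out after 24 hr compound treatment of lymphoblastoid cells in complete medium at 37 C. Concentration-response data were fitted to the Hill equation to give AC50 values.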

The nature of test [14]: Cell Viability - LYMP2-024 (AID 988).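 Note: plate controls were DMSO only for no effect and 92 µM tetraoctylammonium bromide for full effect; nearly all actives have a fitted effect of over 60% in size.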 The settings on record: LYMP2-024 lymphoblastoid cell viability; series mostly up to 92.2 µM. The procedure, abridged: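 Steps: seed 2500 cells/well, 5 hr 37 C; add compound, 24 hr 37 C; add CellTiter-Glo, 30 min room temperature; read luminescence. AC50 derived by Hill modelling of concentration-dependent ATP loss.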
The target in test [15] is Vitamin D3 receptor (Homo sapiens) (UniProt P11473). As to the kind of experiment: qHTS assay for small molecule agonists of vitamin D receptor signaling (AID 588543; calls by dose curve;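 note: 0% = DMSO basal and 100% = reference agonist control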). The settings on record: HEK293T VDR-UAS-bla, beta-lactamase ratio, 16 h; series mostly up to 76.8 µM. The procedure, abridged:
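GeneBLAzer VDR-UAS-bla HEK293T cells in 2% charcoal-stripped FBS medium were dosed with compound titrations for 16 h at 37 °C; CCF4 β-lactamase readout (405 nm ex, 460/530 nm em). EC50 and efficacy from Hill fits, normalized to 50 nM calcitriol (100%) and DMSO (0%).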

Test [16] is described as follows: qHTS assay for small molecule antagonists of retinoid X receptor alpha signaling (AID 588546).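 Note: cells stimulated with 9-cis-retinoic acid as agonist; % is set by controls: 0 for no effect and ±100 for the full control effect.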 The settings on record: HEK293T RXRa-UAS-bla, beta-lactamase ratio, antagonist mode; measured here: W530 green channel, cytotoxicity proxy. The gist of the method: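 Beta-lactamase reporter inhibition, read as CCF4 fluorescence ratio (ex 405, em 460/530 nm) after 2 h at RT. HEK293T UAS-bla cells, 2500/well, were stimulated with 9-cis-RA at 500 or 100 nM final alongside test compound for 18 h at 37 C.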

Test [17] in a line: qHTS assay for small molecule activators of the p53 signaling pathway (AID 651743; active = well fitted activation curve with a large enough effect in the signal ratio, not every such curve was filed as active; the % refers to the signal ratio; note: potency is the fitted concentration of half-maximal effect; for activation: % of control where 0% means no effect). The settings on record: HCT-116 p53RE-bla, beta-lactamase FRET ratio, 16 h; activation: stronger effect = higher value. The procedure, abridged: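 Cell-based beta-lactamase reporter (p53 response elements, HCT-116 background). After a 5-hour preincubation, cells received compound for 16 hours at 37 C; substrate development ran 2 hours at room temperature.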

The nature of test [18]: Cellular Toxicity (caspase-3) HepG2 (AID 654).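 Note: cells exposed to compound for 16 hours before reading.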 The settings on record: HepG2 caspase-3 activation, luminescence, 0% = DMSO only, 100% = tamoxifen; series mostly up to 92.2 µM. The gist of the method: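 Cells plated 5 hr at 37 °C, compound added, incubated 16 hr at 37 °C. Caspase-Glo 3/7 reagent followed, 20 min at room temperature, then luminescence read. Activation scored as signal increase; AC50 from Hill fit.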

Test [19] is described as follows: Cellular Toxicity (caspase-3) BJ (AID 658).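 Note: 0% = DMSO basal and 100% = 10 µM staurosporine.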 The settings on record: BJ fibroblasts, luminescence, normalized: DMSO 0%, staurosporine 100%; series mostly up to 91.7 µM. The gist of the method:
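Luminescent aminoluciferin-substrate cleavage reports caspase 3/7 activity in normal human BJ fibroblasts after 16 hr compound exposure at 37 °C. Normalized to DMSO (basal) and 10 uM staurosporine (100%); AC50 from Hill fit of concentration-response.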

Test [20] addresses Thyroid hormone receptor beta (Homo sapiens) (UniProt P10828). The test is described as follows: qHTS assay for small molecule agonists of thyroid hormone receptor beta signaling (AID 588545; calls by dose curve;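 note: 0% = DMSO only and 100% = 10 nM T3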). The settings on record: TR-UAS-bla GripTite HEK 293, beta-lactamase ratio, agonist mode, 18 h; series mostly up to 76.7 µM. The procedure, abridged: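 Efficacy and EC50 values derive from Hill fits of qHTS titration data, normalized to 10 nM T3 and DMSO-only wells. HEK 293 reporter cells were stimulated for 18 hrs at 37 C, with beta-lactamase activity measured by CCF4 fluorescence.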

Data on six compounds can be found in PubChem BioAssay (NCATS).

Values joined by “and” are separate entries in the source; they are usually repeats but may differ in a detail not shown here. Equal values may be shown once. Results filed as inconclusive are left out. Active and inactive are the calls of the source. Unless noted, calls come from the whole dose curve; as a rule, active = well fitted curve in the direction sought with a large enough effect; inconclusive = small, poorly fitted or top-dose-only effect, or another doubt; inactive = no such curve, though single readings can be large; an effect the other way counts as inactive or inconclusive. Bounds are passed on as bounds.

Chain of Vitamin D3 receptor (Homo sapiens) (P11473 whole entry, looked up): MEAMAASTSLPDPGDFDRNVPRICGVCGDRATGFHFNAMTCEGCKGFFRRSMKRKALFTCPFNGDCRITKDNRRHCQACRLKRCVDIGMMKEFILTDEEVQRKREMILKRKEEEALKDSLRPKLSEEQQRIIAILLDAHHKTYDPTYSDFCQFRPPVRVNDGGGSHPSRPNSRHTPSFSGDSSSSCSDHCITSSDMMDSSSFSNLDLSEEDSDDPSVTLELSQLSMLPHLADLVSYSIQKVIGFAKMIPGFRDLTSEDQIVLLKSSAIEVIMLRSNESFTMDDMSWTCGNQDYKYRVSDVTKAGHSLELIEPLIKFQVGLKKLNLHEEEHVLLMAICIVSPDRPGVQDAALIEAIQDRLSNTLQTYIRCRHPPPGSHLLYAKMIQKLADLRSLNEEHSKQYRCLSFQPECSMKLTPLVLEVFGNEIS
Chain of Thyroid hormone receptor beta (Homo sapiens) (P10828 whole entry, looked up): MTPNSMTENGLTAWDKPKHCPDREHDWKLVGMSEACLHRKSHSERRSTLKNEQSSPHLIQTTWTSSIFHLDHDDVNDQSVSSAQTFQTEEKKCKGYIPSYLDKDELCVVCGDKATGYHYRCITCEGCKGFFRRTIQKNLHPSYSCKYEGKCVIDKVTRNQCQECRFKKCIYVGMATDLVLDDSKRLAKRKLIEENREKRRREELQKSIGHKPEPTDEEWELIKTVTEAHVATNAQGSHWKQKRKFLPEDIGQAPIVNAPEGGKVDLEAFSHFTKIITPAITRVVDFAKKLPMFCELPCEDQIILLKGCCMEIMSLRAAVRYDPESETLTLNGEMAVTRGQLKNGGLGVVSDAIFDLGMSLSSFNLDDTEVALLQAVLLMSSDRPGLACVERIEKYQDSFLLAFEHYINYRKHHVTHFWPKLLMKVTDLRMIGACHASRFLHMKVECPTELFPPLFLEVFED

For `c1ccc(OCC2CO2)cc1` (centres undefined), in test [1], the Potency was > 92 µM (inactive). In addition, the Potency entry in test [2], in [3], in [5], in [7], in test [8] and in test [9] was “inactive” in each case. Further, the Potency entry in test [10], in test [11], in [12], in test [13] and in test [14] was “inactive” in each case. Further, the compound was classed as inactive in [4], in test [6] and in [15]. Besides, in test [16], the max response was determined as 6.84%. For the same compound, the activation in [17] is -2.65% (inactive).

With `Nc1ccccc1-c1ccccc1`, the Potency in test [1] is > 92 µM (inactive). Further, the Potency entry in test [2], in test [3], in test [5], in test [7], in [8] and in test [9] was “inactive” each time. Besides, the Potency entry in test [10], in test [11], in test [12], in test [13], in test [14] and in test [20] was “inactive” throughout. In addition, the call in test [18], in [19], in test [6] and in test [15] was inactive. Also, in test [16], the max response is -0.398%. Moreover, the activation in test [17] is -6.93% (inactive).

In the case of `O=C(Cc1ccccc1)OCc1ccccc1`, the Potency in [1] is > 92 µM (inactive). Moreover, the Potency result in test [3], in test [7], in [8], in test [9], in test [10] and in [11] was “inactive” in each case. Further, the Potency result in test [12], in test [13], in [14] and in test [20] was “inactive” throughout. The call in test [18], in [19], in test [4], in [6] and in test [15] was inactive. The max response in test [16] is 8.24%.

As to `COC(=O)Nc1nc2ccccc2[nH]1`, the Potency was > 92 µM (inactive) in [1]; 10 µM (active) and 12.6 µM (active) in test [17]. For the same compound, the Potency entry in test [2], in test [5], in test [7], in test [8], in test [10] and in test [11] was “inactive” each time. Moreover, the Potency result in test [13], in test [14] and in test [20] was “inactive” each time. The result in test [18], in [19], in test [4], in test [6] and in test [15] was inactive. Besides, the max response in test [16] turned out to be 1.76%.

For the compound `C=CCO`, in test [1], the Potency is > 92 µM (inactive). Besides, the Potency result in [2], in test [3], in [5], in test [7], in test [8] and in test [9] was “inactive” throughout. Also, the Potency entry in test [10], in [11], in test [13] and in [14] was “inactive” each time. The call in test [18], in test [19] and in test [6] was inactive. Further, in test [16], the max response is 1.87%. In [17], the activation is -1.01% (inactive).

As for `ClCCCCl`, the Potency in test [1] was > 92 µM (inactive). Moreover, the Potency result in test [2], in test [3], in [7], in [8], in [9] and in [10] was “inactive” each time. The Potency entry in test [11], in test [12], in test [13] and in [14] was “inactive” each time. Also, the call in [18], in test [19], in [4], in [6] and in test [15] was inactive. In addition, in [16], the max response was -7.74%. Besides, the activation in [17] is -3.64% (inactive).
